Screening data as filed in PubChem BioAssay.
Yp Topo-I inh: inhibitors of Yersinia pestis topoisomerase I | Y. pestis Topo-I cleavage product accumulation, plate reader | activity, % at 10 µM | 360,000 compounds, 0.064% hits | AID 504884; in the data active means activity above about 50%, passing the limit was not always enough
PfHsp40 rescue: compounds rescuing yeast from Plasmodium falciparum HSP40 toxicity. S. cerevisiae expressing PfHsp40, growth rescue, ATP luminescence. growth rescue, % at 12.5 µM. 340,000 compounds, 0.68% hits. AID 504582; in the data active means growth rescue above about 28%, passing the limit was not always enough;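 further: yeast W303a lacking pdr1 and pdr3 grown in galactose medium; growth measured after three days at 30 °C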
Mtb BioA inh: blocks M. tuberculosis BioA enzyme activity; purified M. tuberculosis BioA enzyme, plate reader; inhibition, % at 9.99 µM; 360,000 compounds, 0.096% hits; in the data active means inhibition above about 40%
FadD28 binding: blocks FadD28 binding to the bisubstrate probe. fluorescence polarization. inhibition, % at 12.5 µM. 360,000 compounds, 0.22% hits; in the data active means inhibition above about 8.5%, passing the limit was not always enough
PrP 5UTR inh: inhibition of PrP 5' UTR reporter expression | cell-based PrP 5' UTR mRNA reporter, plate reader | inhibition, % (no concentration beside the values) | 340,000 compounds, 0.35% hits | AID 488862; in the data active means inhibition above about 52%; further: 0 = median of the neutral control wells
* hit, by the source's call; . = no result given. The list is not random: actives were taken first. Their share in the collection is about 1.1%.

SMILES	Yp Topo-I inh	PfHsp40 rescue	Mtb BioA inh	FadD28 binding	PrP 5UTR inh
COc1cc(OC)c(C#N)c(S(=O)(=O)Cc2ccccc2)c1	-1	64*	0	-2	-10
C[C@H](CO)N1C[C@H](C)[C@@H](CN(C)C(=O)NC2CCCCC2)Oc2ccc(NC(=O)Nc3ccc4c(c3)OCO4)cc2C1=O	.	.	0	.	.
O=C(CN1CCN(c2ccc(O)cc2)CC1)Nc1cc(S(=O)(=O)N2CCCCC2)ccc1Cl	2	0	.	0	5
Cc1cccc(Nc2nc(N)c([N+](=O)[O-])c(N3CCN(C)CC3)n2)c1	-6	-1	-3	-1	-5
CCCNC(=O)[C@@H]1[C@@H](CO)[C@@H]2Cn3c(ccc(/C=C/c4ccccc4)c3=O)[C@@H]2N1CCC	.	.	16	.	.
CN(C)CCCOC(=O)C1c2ccccc2Oc2ccccc21	-5	44*	-1	-4	-14
O=c1[nH]c(=O)n([C@H]2C[C@H](O)[C@@H](CO)O2)cc1I	3	76*	0	-4	-35
COc1ccc(NC(=O)N(C)C[C@H]2Oc3ccc(NS(=O)(=O)c4ccc(Cl)cc4)cc3C(=O)N([C@H](C)CO)C[C@@H]2C)cc1	.	.	0	.	.
COc1ccc(C2CC(=O)Oc3c(C(C)C)ccc(C)c32)cc1 (configuration not stated)	0	-1	1	8.8*	24
O=C(O)c1ccn2c(C(=O)c3ccc(Cl)cc3)c(-c3ccccc3)cc2c1	4	72*	4	-1	2
CCCCCCCNC(=O)C1(CC2CC(c3cccc(Br)c3)=NO2)CCN(C(=O)C2CCCC2)CC1 (configuration not stated)	60*	-1	0	-4	-14
Cc1ccc(-n2sc3ccccc3c2=O)cc1	4	80*	.	-4	-45
CO[C@H]1CN(C)C(=O)c2cc(NC(=O)C3CCC3)ccc2OC[C@H](C)NC[C@@H]1C	.	.	-2	.	.
COc1cc(NC(=O)C2CC(c3c(F)cccc3Cl)=NO2)c(OC)cc1Cl (configuration not stated)	10	1	0	1	-7
CN(C)Cc1c(C(C)(C)O)[nH]c2ccc(C(F)(F)F)cc12	-4	-1	-1	-4	-23
CC=Cc1ccc2n(c1=O)C[C@H]1[C@H](CO)[C@@H](C(=O)N[C@H](C)c3ccccc3)[C@@H]2N1Cc1ccncc1 (mixture of isomers)	.	.	0	.	.
Cc1cc(C(=O)NNC(=S)NC(=O)/C=C/c2ccccc2Cl)n[nH]1	-2	56*	1	-2	-15
CCc1cccc2c(C(=O)CN3C(=O)NC4(CCc5ccccc54)C3=O)c[nH]c12 (configuration not stated)	7	-1	0	33*	-28
COc1ccc(C(=O)On2c(-c3ccc(Br)cc3)nc3ccccc3c2=O)cc1	11	375*	1	-2	-16
C[C@@H]1CN([C@H](C)CO)C(=O)c2cc(NS(=O)(=O)c3cccs3)ccc2O[C@H]1CN(C)C(=O)NC1CCCCC1	.	.	2	.	.
CCCCC[n+]1cccc2c3ccccc3ccc21	0	0	.	0	-21
COc1ccc(OC)c(N2C(=O)NC(=O)/C(=C/c3ccc([N+](=O)[O-])s3)C2=O)c1	3	0	4	21*	-9
C[C@H]1CN([C@@H](C)CO)C(=O)c2cc(NS(=O)(=O)c3ccc(Cl)cc3)ccc2O[C@H]1CN(C)S(C)(=O)=O	.	.	0	.	.
COc1cccc(-c2ccc([C@@H]3[C@@H](CO)N4CCCCN(CC5CCOCC5)C[C@@H]34)cc2)c1	.	.	3	.	.
COC(=O)c1cccc(N2CCCC2=O)c1	1	-1	1	-3	-5
SMILES	Yp Topo-I inh	PfHsp40 rescue	Mtb BioA inh	FadD28 binding	PrP 5UTR inh
COc1ccc(Cl)cc1NC(=O)C/C(C)=N/NC(=O)c1ccccc1Cl	2	-1	-1	0	-21
C=CCc1ccc(OCC(O)COc2ccc(CC=C)cc2OC)c(OC)c1	13	46*	14	-1	-4
O=C1NCCCc2c1oc1ccc(O)cc21	-4	0	0	-1	-13
O=C(C[C@@H]1CC[C@@H](NS(=O)(=O)c2ccccc2)[C@H](CO)O1)NCc1ccncn1	.	.	-1	.	.
Cc1ccc(-c2nc3ccc(Cl)cc3c(=O)n2O)cc1	3	355*	0	0	-6
O=C1c2ccccc2C(O)(c2ccccc2)N1c1ccc([N+](=O)[O-])cc1Cl (configuration not stated)	-2	205*	3	2	-14
C[C@@H]1CCCCO[C@H](CN(C)C(=O)NC2CCCCC2)[C@H](C)CN([C@@H](C)CO)C(=O)c2cc(NC(=O)Cc3ccccc3)ccc2O1	.	.	-2	.	.
Cc1ccc(-n2c3c(cc(C(=O)NCCCN4CCOCC4)c2=O)C(=O)CC(C)(C)C3)cc1	5	0	1	1	1
Cc1ccc(S(=O)(=O)N(Cc2cccc(C(F)(F)F)c2)C(=O)N2CCN(C)CC2)cc1	-11	52*	-1	-2	-27
O=C(NC(=S)NNC(=O)c1ccc(Cl)cc1Cl)c1cccnc1	-4	0	4	1	4
CCCCn1c(=O)[nH]c(=O)c2c1nc(-c1ccsc1)n2Cc1ccccc1	59*	0	-1	-1	-17
C[C@@]12CCC=C[C@H]1[C@H](c1ccc3ccccc3c1)N(Cc1ccccc1)C2=O	24	1	-1	0	-7
COC(=O)c1cc(CNC(=O)c2ccccc2Cl)ccc1OC	-3	47*	.	-2	2
CCCCCCSc1ccc([C@H]2N[C@@](CC(C)C)(C(=O)OC)[C@H]3C(=O)N(C)C(=O)[C@@H]23)cc1	29	47*	0	-1	-13
COc1ccc(Oc2coc3cc(OC(=O)/C=C/c4ccccc4)ccc3c2=O)cc1	8	95*	-1	-3	-10
CC(C)(c1cc(Br)c(O)c(Br)c1)c1cc(Br)c(O)c(Br)c1	7	331*	2	20*	0
CN(C)c1ccc(C=c2c3cc(O)ccc3n3c2cc(-c2ccccc2)[n+]3C)cc1	-35	295*	.	1	-20
O=C(Nc1nc2cc3c(cc2s1)OCO3)c1ccco1	6	-1	-2	1	52
CCCC(=O)Nc1ccc2c(c1)C(=O)N(C)C[C@H](OC)[C@H](C)CN(CCc1ccccc1)[C@@H](C)CO2	.	.	0	.	.
CN(C)n1cccc1/C=C(\C#N)S(=O)(=O)c1cccc(Cl)c1	2	32*	0	-1	-11
C[C@@H]1CCCCO[C@@H](CN(C)S(=O)(=O)c2ccc(F)cc2)[C@H](C)CN([C@@H](C)CO)C(=O)c2cc(NS(C)(=O)=O)ccc2O1	.	.	2	.	.
O=C(NCc1cccs1)C1CCN(S(=O)(=O)N2CCCC2)CC1	6	33*	-1	0	-14
CCc1ccc(Nc2c([N+](=O)[O-])c(=O)oc3ccccc23)cc1	1	116*	.	-3	-39
Nc1nc(Cn2nnc(-c3ccccc3F)n2)nc(N2CCOCC2)n1	7	40*	1	0	-5
C[C@@H]1CCCCO[C@@H](CN(C)CC2CCCCC2)[C@H](C)CN([C@H](C)CO)C(=O)c2cc(NC(=O)CCCCCC(=O)Nc3ccccc3N)ccc2O1	.	.	0	.	.
COc1ccccc1NC(=O)N[C@H]1CC[C@@H](CCn2cc(-c3cccnc3)nn2)O[C@H]1CO	.	.	33	.	.
